The record followed here is PubChem BioAssay (NCATS).

In assay [1] the target is Cytochrome P450 2D6 (Homo sapiens) (UniProt P10635). Kind of assay: Cytochrome P450 family 2 subfamily D member 6 (CYP2D6) small molecule antagonists: luciferase biochemical (cell-free) qHTS assay (AID 1645840; active = well fitted curve in the direction sought with a large enough effect in the repeat runs; an effect the other way counts as inactive or inconclusive; also: nearly all actives have a fitted effect of over 55% in size; also: potency is read from the fitted curve at half-maximal effect). The following applies: P450-Glo CYP2D6 enzyme, luciferin luminescence, 1 h; series mostly up to 57.4 µM. The method in brief:
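P450-Glo luminescent screen: recombinant CYP2D6 enzyme–proluciferin substrate mix preincubated with compound 10 min at room temperature, then NADPH regeneration added for 1 h at room temperature. Detection reagent added for 20 min; luciferin light read as relative luminescence units.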
On the technique in general: qHTS replaces the single test concentration by a dilution series.

In assay [2] the target is Cytochrome P450 2C9 (Homo sapiens) (UniProt P11712). The experiment in a line: Cytochrome P450 family 2 subfamily C member 9 (CYP2C9) small molecule antagonists: luciferase biochemical (cell-free) qHTS assay (AID 1645842; active = well fitted curve in the direction sought with a large enough effect in the repeat runs; an effect the other way counts as inactive or inconclusive; also: nearly all actives have a fitted effect of over 55% in size; also: potency is read from the fitted curve at half-maximal effect). The note with it: P450-Glo CYP2C9 enzyme assay, luciferin luminescence; series mostly up to 57.4 µM. In a few lines: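 Luminescence, after 20 min with luciferin detection reagent, reflected CYP2C9 turnover during a 1 h NADPH-driven reaction at 37C. Enzyme-substrate mix contained 0.4% bovine serum albumin and was preincubated with compound 10 min at room temperature.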
Cytochrome P450 2C9 (Homo sapiens), sequence (P11712 whole entry, looked up): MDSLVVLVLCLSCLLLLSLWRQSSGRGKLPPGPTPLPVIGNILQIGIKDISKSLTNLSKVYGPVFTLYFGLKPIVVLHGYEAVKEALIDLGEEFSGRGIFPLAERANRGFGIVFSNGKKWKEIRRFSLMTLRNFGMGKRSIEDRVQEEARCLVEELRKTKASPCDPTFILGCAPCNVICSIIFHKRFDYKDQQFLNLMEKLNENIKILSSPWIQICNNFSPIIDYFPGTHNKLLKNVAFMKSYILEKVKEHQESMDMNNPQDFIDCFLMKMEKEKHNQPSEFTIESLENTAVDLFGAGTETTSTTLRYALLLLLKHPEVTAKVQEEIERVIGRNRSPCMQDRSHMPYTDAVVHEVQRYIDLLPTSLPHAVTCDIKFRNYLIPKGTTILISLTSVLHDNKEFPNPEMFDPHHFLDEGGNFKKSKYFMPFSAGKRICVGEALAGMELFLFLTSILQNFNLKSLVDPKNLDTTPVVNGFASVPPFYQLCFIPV

A short description of assay [3]: Primary qHTS for inhibitors of nuclear receptor binding SET domain protein 2 (NSD2) in an isogenic RCH-ACV NSD2 p.E1099K mutant (9B) (AID 1645876). Also: nearly all actives have a fitted effect of over 70% in size. Also: potency is read from the fitted curve at half-maximal effect. The following applies: RCH-ACV NSD2 E1099K (9B) viability, CellTiter-Glo, 72 h; series mostly up to 44.9 µM.
Assay [4] in a line: Primary qHTS for inhibitors of nuclear receptor binding SET domain protein 2 (NSD2) in an RCH-ACV wild type WT cells (2C) (AID 1645877). Also: nearly all actives have a fitted effect of over 70% in size. Also: potency is read from the fitted curve at half-maximal effect. The following applies: RCH-ACV (leukaemia line) NSD2 WT (2C) viability, CellTiter-Glo, 72 h; series mostly up to 44.9 µM.
The target in assay [5] is N-terminal Xaa-Pro-Lys N-methyltransferase 1 (Homo sapiens) (UniProt Q9BV86). Kind of assay: Confirmatory qHTS for Inhibitors of N-terminal methyltransferase 1 (NTMT1): MTaseGlo Assay (AID 1645874). Also: nearly all actives have a fitted effect of over 65% in size. Also: potency is read from the fitted curve at half-maximal effect. The following applies: NTMT1 enzyme, MTase-Glo SAH luminescence; series mostly up to 100 µM. In a few lines:
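Preincubation of NTMT1 (125 nM) plus SAM (100 uM) with test compounds lasted 15 min; methylation of 1 uM SPKRIA then proceeded 30 min in the dark at room temperature. Luciferase signal reported SAH produced.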

Assay [6] has as its target Catechol O-methyltransferase (Homo sapiens) (UniProt P21964). The experiment in a line: Confirmatory Screen for Target Class Profiling of Small Molecule Inhibitors of Methyltransferases (AID 1745852). The following applies: MTase-Glo luminescence, SAH detection, recombinant enzyme; measured here: COMT max response; stronger effect = lower value.

Values joined by “and” are separate entries in the source; they are usually repeats but may differ in a detail not shown here. Equal values may be shown once. Results filed as inconclusive are left out. Where a structure was tested more than once in an assay, its records may differ in their call. Active and inactive are the calls of the source. Unless noted, calls follow the shape of the dose curve; as a rule, active = well fitted curve in the direction sought with a large enough effect; inconclusive = small, poorly fitted or top-dose-only effect, or another doubt; inactive = no such curve, though single readings can be large; an effect the other way counts as inactive or inconclusive.

N-terminal Xaa-Pro-Lys N-methyltransferase 1 (Homo sapiens), sequence (Q9BV86 whole entry, looked up): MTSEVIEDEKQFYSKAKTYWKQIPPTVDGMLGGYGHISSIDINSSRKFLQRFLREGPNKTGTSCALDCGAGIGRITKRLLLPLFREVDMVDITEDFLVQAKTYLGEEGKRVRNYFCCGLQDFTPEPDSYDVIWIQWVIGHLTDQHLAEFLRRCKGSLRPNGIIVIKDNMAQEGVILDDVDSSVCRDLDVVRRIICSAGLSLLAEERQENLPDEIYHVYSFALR
Cytochrome P450 2D6 (Homo sapiens), sequence (P10635 whole entry, looked up): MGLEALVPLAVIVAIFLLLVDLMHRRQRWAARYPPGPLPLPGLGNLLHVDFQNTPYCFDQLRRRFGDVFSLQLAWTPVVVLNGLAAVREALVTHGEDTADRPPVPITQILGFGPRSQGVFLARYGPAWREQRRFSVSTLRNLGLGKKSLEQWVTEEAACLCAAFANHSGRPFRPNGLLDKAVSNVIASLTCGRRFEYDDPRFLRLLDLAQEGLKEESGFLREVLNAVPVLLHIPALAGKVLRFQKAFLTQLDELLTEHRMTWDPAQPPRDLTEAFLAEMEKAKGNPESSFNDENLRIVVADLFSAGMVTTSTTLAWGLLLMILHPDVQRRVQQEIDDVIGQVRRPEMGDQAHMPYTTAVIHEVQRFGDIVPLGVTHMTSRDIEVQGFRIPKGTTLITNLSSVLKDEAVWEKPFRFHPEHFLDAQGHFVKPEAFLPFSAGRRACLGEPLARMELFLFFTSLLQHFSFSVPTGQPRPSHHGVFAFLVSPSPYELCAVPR
Catechol O-methyltransferase (Homo sapiens), sequence (P21964 whole entry, looked up): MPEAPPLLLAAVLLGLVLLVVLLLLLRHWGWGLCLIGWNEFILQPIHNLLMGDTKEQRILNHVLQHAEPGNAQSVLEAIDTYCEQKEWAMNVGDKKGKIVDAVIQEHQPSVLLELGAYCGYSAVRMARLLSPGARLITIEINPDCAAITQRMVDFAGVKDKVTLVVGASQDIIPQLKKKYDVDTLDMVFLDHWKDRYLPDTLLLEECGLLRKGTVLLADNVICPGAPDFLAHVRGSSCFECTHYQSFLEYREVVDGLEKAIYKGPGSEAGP

`COc1ncc2cc(C(=O)Nc3cc(C(=O)NCc4cccc(Cl)c4)ccc3Cl)c(=O)[nH]c2n1`: the Potency entry in assay [1] was “inactive”. For the same compound, the Potency in assay [2] is 19 µM (active); in assay [3], 6.51 µM (active); in assay [4], 5.8 µM (active).

Consider `Cc1ccc(C(=O)Nc2noc3ccccc23)cc1`, for which the Potency in assay [1] was 7560 nM (active); in assay [2], 16.9 µM (active). Moreover, the Potency result in assay [3] and in assay [4] was “inactive” in each case.

For the compound `CC(Oc1ccc2[nH]nc(/C=C/c3cnn(CCO)c3)c2c1)c1c(Cl)cncc1Cl` (stereo not given), the Potency in assay [1] is 2390 nM (active); in assay [2] it was 0.536 µM (active); in assay [3] it was 0.115 µM (active); in assay [4], 0.103 µM (active).

In the case of `CC(C)(C)NCCCNC(=O)c1cccc(Br)c1`, the Potency in assay [1] is 849 nM (active). Moreover, the Potency result in assay [2], in assay [3] and in assay [4] was “inactive” in each case.

On to `CN(C)C/C=C/C(=O)Nc1cc2c(Nc3ccc(F)c(Cl)c3)ncnc2cc1OC1CCOC1` (stereo not given), for which, in assay [1], the Potency result is “inactive”. Further, the Potency is 15.1 µM (active) in assay [2], 20000 nM (active) in assay [5], 2.3 µM (active) in assay [3] and 2.3 µM (active) in assay [4].

In the case of `CCCn1c(=O)c2[nH]c(-c3ccc(OCC(=O)O)cc3)nc2n(CCC)c1=O`, the Potency entry in assay [1], in assay [2], in assay [3] and in assay [4] was “inactive” in each case.

As for `COc1ccc(C(=O)C2CCN(CC(=O)N(Cc3nc4c(c(=O)[nH]3)COCC4)CC3CC3)CC2)cc1`, the Potency entry in assay [1], in assay [3] and in assay [4] was “inactive” each time. Besides, the Potency in assay [2] is 8.49 µM (active).

As for `Cc1cc(C)c2c(N)c(C(=O)NCc3ccc(Cl)cc3)sc2n1`, the figures for the Potency in assay [1] and in assay [2] were 13500 nM (active) and 1.9 µM (active), respectively. The Potency result in assay [5] was “inactive”.

For `COc1ccc(F)cc1-c1cc(NC(=O)[C@@H]2CCCNC2)ncc1Cl`, in assay [1], the Potency entry is “inactive”. Moreover, the results for the Potency in assay [2], in assay [3] and in assay [4] were 1.34 µM (active), 0.0649 µM (active) and 0.0649 µM (active), respectively.

In the case of `Cc1cc(-c2cc(O)ccc2Cl)cc2nnc(Nc3ccc(OCCN4CCCC4)cc3)nc12`, the Potency is 16900 nM (active) in assay [1], 12 µM (active) in assay [2], 3.25 µM (active) in assay [3] and 2.9 µM (active) in assay [4].

Turning to `COC(=O)CC1CC(c2ccc(O)cc2)=NO1` (stereo not given), the Potency entry in assay [1], in assay [2] and in assay [3] was “inactive” in each case.

Take `Cc1cc(C)c(Nc2ccnc(Nc3ccc(C#N)cc3)n2)c(C)c1`: the Potency was 10700 nM (active) in assay [1], 3.79 µM (active) in assay [2], 4.09 µM (active) in assay [3] and 4.09 µM (active) in assay [4].

Turning to `COc1cc2ncnc(Nc3ccc(F)c(Cl)c3)c2cc1NC(=O)/C=C/CN1CCCCC1`, the Potency in assay [1] is 47.7 nM (active); in assay [5] it was 35500 nM (active); in assay [3] it was 4.17 µM (active); in assay [4], 3.32 µM (active). Also, the Potency entry in assay [2] is “inactive”. In addition, the activity in assay [6] was -45.2%.

For the compound `CNC(=O)c1cccc(-c2ccc3c(N4CCOC[C@@H]4C)nc(N4CCOC[C@@H]4C)nc3n2)c1`, the Potency entry in assay [1] was “inactive and 15.1 µM (active)”; in assay [2], 12 µM (active) and 10.7 µM (active); in assay [3], 129 nM (active) and 326 nM (active) and 148 nM (active); in assay [4], 230 nM (active) and 326 nM (active) and 296 nM (active).

As to `COc1cc2ncnc(N3CCC(Oc4cnc5ccccc5n4)C3)c2cc1OC` (stereo not given), in assay [1], the Potency entry was “inactive”. Besides, the Potency in assay [2] is 10.7 µM (active); in assay [3], 0.258 µM (active); in assay [4] it was 0.145 µM (active).

On to `Cc1ccc(C)c(OCCn2cc(C(=O)O)c3ccccc32)c1`, for which the Potency entry in assay [1], in assay [3] and in assay [4] was “inactive” each time. Further, the Potency in assay [2] is 13.5 µM (active).

On to `Cc1cc(OCc2nnc(SC3CCCC3)n2-c2cccnc2)ccc1-c1ccc(S(C)(=O)=O)cc1`, for which the Potency entry in assay [1] was “inactive”. In addition, the Potency in assay [2] was 8.49 µM (active); in assay [3], 0.817 µM (active); in assay [4], 1.45 µM (active).

For the compound `COC(C(=O)N1Cc2[nH]nc(NC(=O)c3ccc(N4CCN(C)CC4)cc3)c2C1)c1ccccc1` (stereo not given), the Potency result in assay [1] and in assay [2] was “inactive” in each case. In addition, the Potency in assay [3] was 0.0515 µM (active); in assay [4] it was 0.0459 µM (active).

On to `COc1ccc(-c2cnc(-c3cccc4c3-c3ccccc3C4=O)o2)cc1`, for which, in assay [1], the Potency entry was “inactive”. Besides, the Potency in assay [2] was 0.657 µM (active); in assay [3] it was 0.0893 µM (active); in assay [4], 0.0893 µM (active).

With `COc1ccc(-c2ccc(-c3cn(C(=O)N4CCCCC4c4ccccc4)nn3)cc2)cc1` (stereo not given), the Potency entry in assay [1], in assay [3] and in assay [4] was “inactive” throughout. For the same compound, the Potency in assay [2] was 2.13 µM (active).

Take `Cc1ccc(C(=O)N(CCCN)C(c2oc3cc(Cl)ccc3c(=O)c2Cc2ccccc2)C(C)C)cc1` (stereo not given): the results for the Potency in assay [1] and in assay [2] were 10700 nM (active) and 10.7 µM (active), respectively. In addition, the Potency entry in assay [3] and in assay [4] was “inactive” in each case.

Regarding `COc1cc(Nc2nc3c(s2)CCCC3c2ccc(F)cc2)ccc1-n1cnc(C)c1` (stereo not given), the Potency is 849 nM (active) in assay [1], 1.34 µM (active) in assay [2], 11.5 µM (active) in assay [3] and 10.3 µM (active) in assay [4].

Regarding `CCOc1cc(CC(=O)NC(CC(C)C)c2ccccc2N2CCCCC2)ccc1C(=O)O` (stereo not given), the Potency result in assay [1], in assay [2], in assay [3] and in assay [4] was “inactive” each time.

For the compound `O=[N+]([O-])c1cccc2[nH]c(CNc3nc(N4CCOCC4)nc4c3ncn4-c3ccsc3)nc12`, the Potency entry in assay [1] was “inactive”. Besides, the Potency in assay [2] was 0.952 µM (active); in assay [3], 0.0649 µM (active); in assay [4], 0.0649 µM (active).

As for `CC(C)(C)Nc1nc2cc(Cl)c(Cl)cc2nc1S(C)(=O)=O`, the Potency in assay [1] is 6010 nM (active); in assay [2], 5.35 µM (active); in assay [3] it was 1.29 µM (active); in assay [4], 0.409 µM (active).

Regarding `COc1ccc(CCO[C@@H]2CCCC[C@H]2N2CC[C@@H](O)C2)cc1OC`, the Potency in assay [1] is 10700 nM (active). For the same compound, the Potency entry in assay [2], in assay [3] and in assay [4] was “inactive” each time.
